High-throughput results from PubChem BioAssay.
Many of the other results were omitted from the sample, so hits are more common in it than they were.
LASV entry inh: blocks Lassa virus binding to or entry into cells; Lassa virus pseudotype entry inhibition, cell reporter; Potency, µM (titrated, usually from 37.9 µM), most hits filed as inhibitors; hit rate 1.2% among 300,000; AID 540256; calls by dose curve; tested in HEK293 cells; further: nearly all actives have a fitted effect of over 50% in size
CHX counter: affects cycloheximide protein synthesis inhibition readout, counter-screen; max response, %; hit rate 12% among 300,000; cell reporter, cycloheximide protein synthesis inhibition counterscreen; in the data active means max response mostly above about 13%, no sharp cut-off; inactive means mostly below about 14%; further: read at 38.3 µM for the half of the compounds with a filed dose
Marburg entry inh: blocks Marburg virus binding to or entry into cells; Marburg virus pseudotyped entry inhibition, cell reporter; Potency, µM (highest dose often 37.8 µM), hits mostly inhibitors; hit rate 1.8% among 300,000; AID 540276; calls by dose curve; tested in HEK293 cells
Shiga toxin inh: Shiga toxin inhibition | Vero cells, Shiga toxin protein synthesis inhibition reporter | inhibition, % at 38.7 µM | hit rate 9.2% among 290,000; in the data active means inhibition mostly above about 28%, no sharp cut-off; inactive means mostly below about 43%
AMA1-RON2 inh: inhibitors of Plasmodium falciparum AMA1-RON2 interaction; Potency, µM (series often up to 58.2 µM), hits mostly inhibitors; hit rate 0.2% among 360,000; AID 720542; AlphaScreen AMA1-biotinylated RON2 peptide binding; active means well fitted inhibition curve with a large enough effect; inconclusive means small, poorly fitted or top-dose-only effect; inactive means no such curve, though single readings can be large or run the other way; further: nearly all actives have a fitted effect of over 45% in size
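AMA1 (3D7) with his tag at 25 nM final met compounds first, then biotinylated RON2 peptide at 25 nM; detection used donor plus acceptor beads, 10 µg/mL apiece, read by AlphaScreen after 30 min at room temperature.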
Numbers stand for hits; i = inactive; ? = inconclusive; nt = no result given; + = active, no number; [ ] = remark or other dose.

SMILES	LASV entry inh	CHX counter	Marburg entry inh	Shiga toxin inh	AMA1-RON2 inh
Cc1cc(Nc2ccc(N(C)C)cc2)n2ncnc2n1	i	44	i	98	i
C/C(Cl)=C\Cn1c(O)c(N=NC(N)=S)c2ccccc21	i	i	10µM	i	i
C=C(COC)C1=CCC(C(=O)OC)(C(=O)OC)[C@@H](C[N+](=O)[O-])c2ccccc21	nt	nt	i	nt	nt
CCn1c(-c2ccc(F)cc2)cnc1SCC(=O)N1CCc2ccccc21	?	34	i	97	nt
CC(=O)NC1CC(=O)N(c2ccc3c(c2)OCCO3)C1 (stereo not given)	i	nt	nt	nt	nt
CCN(CC(=O)Nc1ccc(NC(C)=O)cc1)C(=O)/C=C/c1ccco1	i	nt	i	nt	i
O=C1CCCC2=C1C(c1ccco1)Nc1ccc3ccccc3c12 (stereo not given)	i	33	i	45	?
Cc1cc(=O)c2cc(C(=O)Nc3ccc(C)c(C)c3)ccc2[nH]1	i	nt	?	nt	nt
COc1ccccc1-c1coc2cc(OC(=O)N3CCOCC3)ccc2c1=O	nt	48	nt	101	i
Cc1ccc(NC(=O)C2CC2C)c(Cl)c1 (stereo not given)	nt	30.0	nt	i	i
Cn1c(SCc2cccc(F)c2)nnc1-c1ccccn1	?	36.0	i	58.1	i
O=C(NCc1nc2ccccc2[nH]1)c1cccc(Cl)c1	i	nt	i	nt	nt
C/C(=N\Nc1ccc(Cl)c(C(=O)O)c1)c1cccs1	i	32	?	90	i
Cc1ccc(NC(=O)COC(=O)c2ccco2)cc1S(=O)(=O)N1CCCCC1	nt	nt	nt	nt	i
CSc1ccc(CNC(=O)C2CCCN(S(=O)(=O)N(C)c3ccc(F)cc3)C2)cc1 (stereo not given)	nt	nt	i	nt	nt
Cc1ccc(OCC(=O)Nc2ccncc2)cc1C	nt	nt	nt	nt	i
Cc1ccc(CNC(=O)c2ccc(N(C)C)cc2)cc1	nt	23	nt	61	i
COCC(=O)N(C)c1nnc(-c2ccccn2)s1	?	41	i	57	i
C=CCc1c(C)nc2cc(-c3ccc(C)cc3)[nH]n2c1=O	nt	54	nt	72	i
COc1ccc(CN2CCNC(=O)C2CC(=O)NCCCC2CCCC2)c(C)c1C (stereo not given)	i	i	i	i	i
CCc1nnc(NC(=O)c2cc(=O)c3cc(C)ccc3o2)s1	i	nt	?	nt	nt
O=C(Nc1ccccc1C(=O)N/N=C/c1ccco1)c1ccccc1Cl	i	i	i	i	i
CC(Oc1ccc(Cl)cc1Cl)c1nc(-c2ccc(NC(=O)c3ccncc3)cc2)no1 (stereo not given)	?	i	?	i	i
Cc1ccc(N(C(=O)Cn2nnc3ccccc32)C(C(=O)NCc2ccco2)c2ccc(C)o2)cc1 (stereo not given)	i	i	?	i	i
COc1ccccc1Oc1coc2cc(OC(=O)N3CCOCC3)ccc2c1=O	i	i	i	i	i
SMILES	LASV entry inh	CHX counter	Marburg entry inh	Shiga toxin inh	AMA1-RON2 inh
O=C(c1ccco1)N1CCCC(Nc2ccc3c(c2)OCCO3)C1 (stereo not given)	i	43.2	i	85.0	i
c1ccc2c(c1)nnn2-c1ncnc2sccc12	i	33.7	i	62.1	i
COc1ccc(/C(C)=N/NC(=O)OC(C)(C)C)cc1[N+](=O)[O-]	nt	22	nt	79	i
CCc1cc(=O)oc2cc(C)cc(OC(C)C(=O)NCCCN3CCCC3=O)c12 (stereo not given)	nt	i	nt	i	i
Cc1ccc(C)n1-c1nccc(-c2cccs2)n1	i	i	i	i	i
C[C@H]1CC[C@H]2C(=O)N(Cc3ccccc3)C[C@H](O)CN2[C@H]1c1cccc(Br)c1	i	nt	i	nt	nt
COc1ccccc1C1CCN(c2ccc([N+](=O)[O-])c(OC)c2)CC1	i	35	i	64	?
COCc1cc(=O)[nH]c(Nc2nc3ccc(C)cc3o2)n1	?	43	?	82	?
CCN(c1ccccc1)S(=O)(=O)c1ccc(Cl)c(NC(=O)CN(C)Cc2cccc(F)c2)c1	?	nt	?	nt	i[11.6 µM]
COc1ccc(-c2c(NC(=O)c3ccco3)n(C)c3ccccc3c2=O)cc1	i	i	?	i	i
CSc1nsc(SCC(=O)N2CCCCC2)n1	i	53	?	93	i
C#CCCCO/N=C1\C[C@@H](O)[C@@H](O)[C@@H]2[C@@H]3C(=O)N(C[C@@H]4CCCO4)C(=O)[C@@H]3CC[C@@H]12	nt	nt	i	nt	nt
COc1ccc(CC(=O)NNC(=O)[C@@H]2CCCC[C@@H]2C(=O)O)cc1	nt	i	nt	i	i
O=C(c1ccco1)N1CCC(c2ccccc2)C1 (stereo not given)	i	24	i	79	i
CCCc1cc(=O)oc2cc(C)cc(OCC(=O)Nc3ccc(CN4CCOCC4)cc3)c12	nt	i	nt	i	i
ClCc1csc(-c2ccc(Cl)cc2)n1	i	i	i	i	i
COc1ccc(C(=O)N2CCCC2)cc1S(=O)(=O)N1CCOCC1	i	i	i	i	i
CCCC(=O)NC(=S)Nc1ccc(NC(=O)c2cccs2)cc1	i	12.2	i	i	i
Cc1nc2ccccc2c2oc(C(=O)N3CCCC(C)C3)cc12 (stereo not given)	nt	14.8	nt	i	i
COc1ccc(NC(=O)Cn2c(=O)cnc3ccccc32)cc1S(=O)(=O)N1CCCCC1	i	nt	?	nt	i
Nc1c(-c2ccc3c(c2)OCCO3)oc2ccccc2c1=O	i	33	?	70	i
COc1ccc(/C=N/NC(=O)CCn2nc(C)cc2C)cc1	?	i	i	i	i
CCCc1cc(C(=O)NCCc2ccc(OC)c(OC)c2)no1	nt	i	nt	i	i
COc1ccc(CN2CCC2(C)C(=O)NCc2ccc3c(c2)OCO3)c2ccccc12 (stereo not given)	nt	nt	nt	nt	i
CC(C)(C)C1=CC(=Nc2ccccc2N)C=C(C(C)(C)C)C1=O	i	i	?	i	11µM
SMILES	LASV entry inh	CHX counter	Marburg entry inh	Shiga toxin inh	AMA1-RON2 inh
O=C(CSc1ncnc2c1oc1ccccc12)NCc1ccco1	i	30	i	51	i
CC(=O)C1=CCC(c2ccc(Cl)cc2)N(S(=O)(=O)c2ccc(C)cc2)C1 (stereo not given)	nt	nt	nt	nt	i
Cc1ccc(-n2nc3ccc(NC(=O)c4cc5ccccc5o4)cc3n2)cc1	i	nt	nt	nt	nt
O=C(/C=C\Nc1ccc2c(c1)OCO2)c1ccc(Cl)s1	?	57.1	?	71.2	i
Cc1nnc(SCc2nc(N)nc(Nc3ccccc3)n2)s1	i	38.2	i	68.9	i
Cc1cccc(C)c1NC(=O)CCCSc1nc2ccccc2s1	?	i	i	i	i[11.6 µM]
c1ccc(Cn2ccc(-c3cnc(-c4ccccc4)s3)n2)cc1	11.2µM	40.8	?	108.5	i
COc1ccc2c(c1)c1c(c(=O)n(Cc3ccccc3)c(=O)n1Cc1ccccc1)n2C	i	nt	nt	nt	nt
COc1ccccc1CNC(=O)c1ccc2c(c1)sc1nc(-c3ccc(F)cc3)cn12	i	nt	nt	nt	nt
O=C(Nc1cccc(-c2nc3cccnc3s2)c1)c1cccnc1Cl	nt	18	nt	31	i
CCOc1ccc(NC(=O)c2ccccc2-c2ccccc2C(=O)O)cc1	i	nt	i	nt	i
O=S(=O)(c1ccccc1)C1(S(=O)(=O)c2ccccc2)CCCC1	?	i	i	i	i
CCOC(=O)c1[nH]c2ccccc2c1NC(=S)Nc1cccc(C)c1	?	32	i	i	i
Cc1nn(C)c(C(=O)N/N=C/c2ccccc2)c1[N+](=O)[O-]	i	i	i	i	i
Cc1nc2c(-c3ccccc3)c(C)nn2c(C)c1CCC(=O)NCc1ccc(Cl)cc1	i	nt	i	nt	nt
